Results reported in article PMC2807882, “Conservation of DNA-binding specificity and oligomerisation properties within the p53 family”.

Experiments:
Assay in all cases: fluorescence anisotropy competition titration; 25 mM sodium phosphate (purification buffer pH 7.2), 225 mM NaCl, 10% v/v glycerol, 5 mM DTT, 0.2 mg/mL BSA, 22 C; low values mean tight binding
Settings in all cases: protein: recombinant; tags: N-terminal 6xHis-lipoyl-TEV tag, cleaved; chain copies: 4; dsDNA, one strand shown
Dmp53 = target: T1, Dmp53 (Drosophila melanogaster, UniProt Q9N6D8 1-385)
T1 sequence: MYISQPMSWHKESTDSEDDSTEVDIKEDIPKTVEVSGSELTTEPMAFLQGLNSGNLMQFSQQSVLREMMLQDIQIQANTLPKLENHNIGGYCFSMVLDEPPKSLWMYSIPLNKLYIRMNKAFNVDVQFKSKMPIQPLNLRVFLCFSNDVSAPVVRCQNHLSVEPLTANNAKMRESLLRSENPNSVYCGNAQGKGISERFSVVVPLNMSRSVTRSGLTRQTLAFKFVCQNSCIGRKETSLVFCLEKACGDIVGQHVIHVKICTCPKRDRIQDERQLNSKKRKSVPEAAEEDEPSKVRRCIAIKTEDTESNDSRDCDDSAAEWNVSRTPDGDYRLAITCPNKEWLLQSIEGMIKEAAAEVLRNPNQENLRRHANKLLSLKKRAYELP

Hsp53 = Hsp53 (Homo sapiens, UniProt P04637 1-393)
Xlp53 = Xlp53 (Xenopus laevis, UniProt Q7T1D0 1-362)
ΔNp63α = target: T2, ΔNp63α (Homo sapiens, UniProt Q9H3D4-2 1-586)
T2 sequence: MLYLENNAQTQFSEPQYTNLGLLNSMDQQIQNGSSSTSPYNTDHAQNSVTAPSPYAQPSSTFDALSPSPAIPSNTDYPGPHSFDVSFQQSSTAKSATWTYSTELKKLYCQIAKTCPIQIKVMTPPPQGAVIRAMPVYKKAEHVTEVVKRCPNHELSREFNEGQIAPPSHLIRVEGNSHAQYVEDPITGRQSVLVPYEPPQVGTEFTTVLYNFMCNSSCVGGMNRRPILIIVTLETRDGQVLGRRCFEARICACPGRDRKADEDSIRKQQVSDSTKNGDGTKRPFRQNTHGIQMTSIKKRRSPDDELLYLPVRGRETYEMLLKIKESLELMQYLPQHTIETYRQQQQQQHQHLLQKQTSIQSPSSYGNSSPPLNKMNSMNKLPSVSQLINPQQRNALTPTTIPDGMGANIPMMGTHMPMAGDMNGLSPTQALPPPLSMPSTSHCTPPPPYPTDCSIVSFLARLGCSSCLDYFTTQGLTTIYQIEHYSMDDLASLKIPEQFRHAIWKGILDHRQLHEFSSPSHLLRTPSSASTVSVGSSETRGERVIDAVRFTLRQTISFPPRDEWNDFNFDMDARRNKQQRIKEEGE

ΔNp63β = target: T3, ΔNp63β (Homo sapiens, UniProt Q9H3D4-4 1-461)
T3 sequence: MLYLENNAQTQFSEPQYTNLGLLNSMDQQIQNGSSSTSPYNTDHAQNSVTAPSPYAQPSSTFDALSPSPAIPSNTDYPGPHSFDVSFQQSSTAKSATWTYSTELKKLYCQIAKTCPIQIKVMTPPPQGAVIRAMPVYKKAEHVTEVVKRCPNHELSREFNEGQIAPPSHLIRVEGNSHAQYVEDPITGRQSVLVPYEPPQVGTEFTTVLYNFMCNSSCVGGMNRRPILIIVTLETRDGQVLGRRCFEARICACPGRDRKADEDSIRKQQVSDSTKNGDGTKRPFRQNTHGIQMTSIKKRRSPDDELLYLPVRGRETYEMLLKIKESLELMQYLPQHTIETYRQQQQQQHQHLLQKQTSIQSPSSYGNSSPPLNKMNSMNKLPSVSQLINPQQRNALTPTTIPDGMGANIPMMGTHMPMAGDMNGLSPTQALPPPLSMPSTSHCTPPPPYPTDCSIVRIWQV

ΔNp63γ = target: T4, ΔNp63γ (Homo sapiens, UniProt Q9H3D4-6 1-393)
T4 sequence: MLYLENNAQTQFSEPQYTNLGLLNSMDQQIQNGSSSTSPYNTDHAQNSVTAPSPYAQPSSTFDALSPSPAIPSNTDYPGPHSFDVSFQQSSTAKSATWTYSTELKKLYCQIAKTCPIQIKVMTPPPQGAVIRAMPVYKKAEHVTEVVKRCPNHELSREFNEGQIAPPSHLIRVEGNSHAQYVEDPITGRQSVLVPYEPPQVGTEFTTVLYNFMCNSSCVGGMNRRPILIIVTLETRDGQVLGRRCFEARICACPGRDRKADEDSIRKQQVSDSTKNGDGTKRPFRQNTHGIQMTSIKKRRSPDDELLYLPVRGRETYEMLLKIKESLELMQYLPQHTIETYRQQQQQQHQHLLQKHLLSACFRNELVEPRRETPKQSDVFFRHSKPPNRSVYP

ΔNp73β = target: T5, ΔNp73β (Homo sapiens, UniProt O15350-9 1-450)
T5 sequence: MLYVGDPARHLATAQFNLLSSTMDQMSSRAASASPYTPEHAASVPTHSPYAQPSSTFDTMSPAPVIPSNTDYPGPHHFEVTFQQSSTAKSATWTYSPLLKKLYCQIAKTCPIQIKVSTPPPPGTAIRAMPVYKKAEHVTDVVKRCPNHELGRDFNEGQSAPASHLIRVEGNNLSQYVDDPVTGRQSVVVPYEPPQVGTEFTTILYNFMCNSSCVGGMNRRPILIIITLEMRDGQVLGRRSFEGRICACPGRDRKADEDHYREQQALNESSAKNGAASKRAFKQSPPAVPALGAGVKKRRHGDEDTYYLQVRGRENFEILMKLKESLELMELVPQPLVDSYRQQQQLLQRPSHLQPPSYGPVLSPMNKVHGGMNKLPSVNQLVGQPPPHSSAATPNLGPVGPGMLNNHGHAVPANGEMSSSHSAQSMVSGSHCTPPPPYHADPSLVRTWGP

p73CT = target: T6, p73CT (Homo sapiens, UniProt O15350 104-383)
T6 sequence: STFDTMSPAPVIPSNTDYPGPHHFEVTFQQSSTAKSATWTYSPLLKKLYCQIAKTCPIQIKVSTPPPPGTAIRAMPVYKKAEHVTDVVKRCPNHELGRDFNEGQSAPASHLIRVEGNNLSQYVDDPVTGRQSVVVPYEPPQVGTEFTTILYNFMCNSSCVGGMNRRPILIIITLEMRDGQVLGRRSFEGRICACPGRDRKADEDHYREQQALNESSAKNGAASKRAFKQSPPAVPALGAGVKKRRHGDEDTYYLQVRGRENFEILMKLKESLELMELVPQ

Drp53 = target: T7, Drp53 (Danio rerio, UniProt P79734 1-373)
T7 sequence: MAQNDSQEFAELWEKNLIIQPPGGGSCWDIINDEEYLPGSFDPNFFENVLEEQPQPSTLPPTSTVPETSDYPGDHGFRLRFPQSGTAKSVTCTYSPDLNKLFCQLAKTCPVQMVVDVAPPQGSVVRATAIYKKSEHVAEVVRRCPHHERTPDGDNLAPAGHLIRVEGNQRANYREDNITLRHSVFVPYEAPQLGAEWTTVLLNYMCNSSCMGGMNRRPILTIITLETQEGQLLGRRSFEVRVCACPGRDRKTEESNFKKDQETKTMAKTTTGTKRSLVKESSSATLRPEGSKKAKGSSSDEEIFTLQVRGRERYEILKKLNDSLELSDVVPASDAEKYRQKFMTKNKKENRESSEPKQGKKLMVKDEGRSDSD

Mmp53 = Mmp53 (Mus musculus, UniProt P02340 1-390)
Chain of Mmp53 (P02340 whole entry): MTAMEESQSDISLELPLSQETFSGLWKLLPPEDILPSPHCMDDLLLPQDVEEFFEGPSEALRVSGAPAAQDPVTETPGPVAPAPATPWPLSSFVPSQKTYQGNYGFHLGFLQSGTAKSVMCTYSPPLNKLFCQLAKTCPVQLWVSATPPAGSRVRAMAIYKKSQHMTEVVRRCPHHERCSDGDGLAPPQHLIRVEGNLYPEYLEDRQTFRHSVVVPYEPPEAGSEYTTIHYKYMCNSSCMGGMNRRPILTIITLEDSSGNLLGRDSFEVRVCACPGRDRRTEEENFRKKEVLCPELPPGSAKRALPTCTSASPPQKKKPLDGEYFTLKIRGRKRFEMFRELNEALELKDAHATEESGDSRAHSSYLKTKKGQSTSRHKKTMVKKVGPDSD

Chain of Hsp53 (P04637 whole entry): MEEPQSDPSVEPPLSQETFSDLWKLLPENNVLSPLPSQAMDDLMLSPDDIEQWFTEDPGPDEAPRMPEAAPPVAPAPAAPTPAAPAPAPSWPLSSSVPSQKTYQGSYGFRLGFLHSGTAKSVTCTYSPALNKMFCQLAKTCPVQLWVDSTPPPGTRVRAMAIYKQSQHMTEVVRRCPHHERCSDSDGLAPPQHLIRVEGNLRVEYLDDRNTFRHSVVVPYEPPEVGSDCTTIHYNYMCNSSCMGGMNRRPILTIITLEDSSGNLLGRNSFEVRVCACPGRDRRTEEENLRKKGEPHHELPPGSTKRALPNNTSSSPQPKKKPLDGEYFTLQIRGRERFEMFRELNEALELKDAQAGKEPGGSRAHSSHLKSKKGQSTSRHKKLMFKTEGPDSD
Chain of Xlp53 (Q7T1D0 entry or part of it): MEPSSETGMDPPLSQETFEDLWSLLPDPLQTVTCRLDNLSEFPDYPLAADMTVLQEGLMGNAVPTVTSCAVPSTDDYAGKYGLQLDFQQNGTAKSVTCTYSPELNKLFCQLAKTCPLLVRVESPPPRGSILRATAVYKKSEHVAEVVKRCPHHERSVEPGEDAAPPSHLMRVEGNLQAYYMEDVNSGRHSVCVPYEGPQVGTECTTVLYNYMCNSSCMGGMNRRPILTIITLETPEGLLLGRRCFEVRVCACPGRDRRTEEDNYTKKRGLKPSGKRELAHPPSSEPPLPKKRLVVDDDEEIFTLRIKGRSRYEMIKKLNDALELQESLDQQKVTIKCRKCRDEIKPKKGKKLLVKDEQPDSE

| Sequence | binding signal (Dmp53) [delta log10 Kd] | binding signal (Hsp53) [delta log10 Kd] | binding signal (Xlp53) [delta log10 Kd] | binding signal (ΔNp63α) [delta log10 Kd] | binding signal (ΔNp63β) [delta log10 Kd] | binding signal (ΔNp63γ) [delta log10 Kd] | binding signal (ΔNp73β) [delta log10 Kd] | binding signal (p73CT) [delta log10 Kd] | binding signal (Drp53) [delta log10 Kd] | binding signal (Mmp53) [delta log10 Kd] |
| --- | --- | --- | --- | --- | --- | --- | --- | --- | --- | --- |
| CGCGGACATGGCCGGACATGTCCCGC | 0.93 | 0.73 | 0.89 | 0.85 | 1.06 | 1.21 | 1.18 | 1 | – | – |
| CGCGGGCATGTCCGGACATGTCCCGC | 0.25 | 0.07 | 0.01 | – | 0 | 0.06 | – | – | 0 | 0.03 |
| CGCCGACATGTCCGGACATGTCCCGC | 0.03 | 0.17 | 0.1 | 0.04 | 0.07 | 0.09 | 0 | 0.06 | 0.15 | 0.15 |
| CGCGGACATCTCCGGACATGTCCCGC | 1.51 | 0.9 | 1.38 | 1.33 | 1.45 | 1.68 | 1.8 | 1.56 | 1.3 | 0.67 |
| CGCGAACATGTCCGGACATGTCCCGC | 0 | 0.05 | 0.01 | 0 | 0.02 | 0.1 | 0.03 | 0.05 | 0.08 | 0.08 |
| CGCGGCCATGTCCGGACATGTCCCGC | 0.75 | 0.66 | 0.82 | – | 0.88 | 0.93 | – | – | 0.86 | 0.46 |
| CGCGGACGTGTCCGGACATGTCCCGC | 0.18 | 0.43 | 0.44 | 0.07 | 0.2 | 0.19 | 0.27 | 0.22 | 0.54 | 0.31 |
| CGCGGACATGTTCGGACATGTCCCGC | 0.17 | 0.34 | 0.39 | 0.17 | 0.47 | 0.33 | 0.48 | 0.36 | 0.38 | 0.19 |
